# Measurements reported in PubChem BioAssay.
# Activity calls are given as the source filed them.
# Columns and labels:
# [1] = tested on: Plasmodium falciparum Sir2 (PF13_0152, Sir2A); test: pfSir2 binders on small-molecule microarrays, primary screen, biochemical, small-molecule microarray, 635 nm fluorescence (AID 1098); conditions: small-molecule microarray binding, fluorescence 635 nm; higher = more signal;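 further: score merges spot fluorescence intensity with its signal-to-noise ratio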
# [2] = small-molecule microarray binders of probe aDKK1, primary screen, biochemical, biotinylated probe, 635/667 nm fluorescence (AID 1099); conditions: higher = more signal;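 further: score merges 667nm spot fluorescence with signal to noise across triplicate slides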
# [3] = small-molecule microarray binders of probe aCHRDL2, primary screen, biochemical, biotinylated probe, 635/667 nm fluorescence (AID 1100); conditions: higher = more signal
# [4] = splicing luciferase reporter signal modulators, primary screen, spliceosome inhibition project, cell-based, HEK293, splice +/- reporter (AID 1101); conditions: luminescence, 24 h, higher = more signal, called active from +8 up or from −8 down;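 further: HEK293 cells carrying a splicing-competent luciferase reporter gene; test concentration not given here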
# [5] = target: Fibroblast growth factor 10 (Homo sapiens) (UniProt O15520); test: FGF10 binders on small-molecule microarrays, primary screen, biochemical, small-molecule microarray, 635 nm fluorescence (AID 1102); conditions: FGF10 binding, fluorescence 635 nm, higher = more signal
# [6] = tested on: glycogen synthase kinase-3 (GSK3A per assay name; protocol says GSK3B); test: GSK3 binders on small-molecule microarrays, primary screen, biochemical, small-molecule microarray, 635 nm fluorescence, GSK3A (AID 1103); conditions: small-molecule microarray binding, fluorescence 635 nm; higher = more signal; further: the record names both GSK3A and GSK3B
# [7] = target: Epidermal growth factor receptor (Homo sapiens) (UniProt P00533); test: EGFR binders on small-molecule microarrays, primary screen, biochemical, small-molecule microarray, 635 nm fluorescence (AID 1104); conditions: EGFR binding, higher = more signal;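 further: score merges 667 nm emission intensity with spot signal to noise over triplicate slides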
# [8] = target: Follistatin-related protein 3 (Homo sapiens) (UniProt O95633); test: FSTL3 binders on small-molecule microarrays, primary screen, biochemical, small-molecule microarray, 635 nm fluorescence (AID 1105); conditions: FSTL3 binding, higher = more signal;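 further: score merges emission near 667 nm and signal to noise per printed spot across three slides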
# [9] = target: Dickkopf-related protein 1 (Homo sapiens) (UniProt O94907); test: DKK1 binders on small-molecule microarrays, primary screen, biochemical, small-molecule microarray, 635 nm fluorescence scan (AID 1106); conditions: DKK1 binding, higher = more signal;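 further: score merges emission near 667 nm with signal to noise over three replicate slides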
# [10] = tested on: Inhibin beta A chain (activin A); test: INHBA (activin A) binders on microarrays, primary screen, biochemical, small-molecule microarray, 635 nm fluorescence scan (AID 1107); conditions: small-molecule microarray binding, higher = more signal;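 further: mouse activin A protein probed at 4.33 µg/mL on printed slides; score merges bound-protein fluorescence near 667 nm with spot signal-to-noise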
# [11] = tested on: Human papillomavirus type 1a protein E7 (residues 44-93); test: HPV1a E7 fragment binders on microarrays, primary screen, biochemical, small-molecule microarray, residues 44-93, 635 nm fluorescence (AID 1108); conditions: small-molecule microarray binding, fluorescence 635 nm; higher = more signal;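 further: E7 fragment applied at 1 µg/mL in TBST for 1 h at 4 C; score combines spot fluorescence with its signal to noise ratio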
# [12] = modulators of HCV replicon luciferase signal, primary screen, HCV replication inhibitor project, Huh7 cells, luciferase reporter (AID 1109); conditions: 48 h, higher = more signal;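 further: huh7 hepatoma cells harbouring a luciferase neomycin HCV replicon reporter; luciferase luminescence as measure of HCV replicon replication; test concentration not given here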
# [13] = target: Left-right determination factor 2 (Homo sapiens) (UniProt O00292); test: LEFTY2 binders on small-molecule microarrays, primary screen, biochemical, small-molecule microarray, 635 nm fluorescence scan (AID 1110); conditions: LEFTY2 binding, higher = more signal
# [14] = target: Calmodulin-1 (Homo sapiens) (UniProt P0DP23); test: CALM1 binders on microarrays, EGTA buffer, profiling panel, biochemical, small-molecule microarray, Cy5-labelled CALM1 (AID 1111); conditions: Cy5-CALM1 binding fluorescence, higher = more signal;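 further: labelled calmodulin applied in Tris saline Tween buffer holding calcium plus EGTA and DTT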
# [15] = target: Calmodulin-1 (Homo sapiens) (UniProt P0DP23); test: calcium-bound CALM1 binders on microarrays, profiling panel, artefact control for SMM control-protein annotation, biochemical, small-molecule microarray, Cy5-labelled CALM1, plus calcium (AID 1112); conditions: Cy5-CALM1 binding fluorescence, higher = more signal;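 further: score merges spot fluorescence with signal to noise from triplicate slides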
# [16] = small-molecule microarray binders of probe aWnt5a, primary screen, biochemical, biotinylated probe, 635/667 nm fluorescence (AID 1113); conditions: higher = more signal;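 further: score merges 667 nm fluorescence intensity with signal-to-noise per printed feature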
# [17] = small-molecule microarray binders of probe aShh, primary screen, biochemical, biotinylated probe, 635/667 nm fluorescence (AID 1114); conditions: higher = more signal;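 further: probe is biotin-labelled aShh protein from a stem cell growth factor screen; measures binding of labelled protein to compounds printed on the slide; score merges feature fluorescence at 667 nm with signal-to-noise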
# [18] = small-molecule microarray binders of probe aNog, primary screen, biochemical, biotinylated probe, 635/667 nm fluorescence (AID 1115); conditions: higher = more signal;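 further: probe is biotinylated aNog protein used at 0.15 µg/mL for 1 h at 4 C; z-score combines 667 nm fluorescence of each spot with its signal to noise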
# [19] = target: Torsin-1A-interacting protein 1 (Homo sapiens) (UniProt Q5JTV8); test: LAP1 binders from COS7 cell lysate, primary screen, small-molecule microarray, 635/667 nm fluorescence (AID 1116); conditions: COS7-hLAP1 lysate binding, 635 nm fluorescence, higher = more signal
# [20] = target: Alpha-bungarotoxin (Bungarus multicinctus) (UniProt P60615); test: alpha-bungarotoxin binders on microarray, profiling panel, artefact control for SMM control protein annotation, biochemical, small-molecule microarray, Alexa647 label, 635/667 nm fluorescence (AID 1117); conditions: alpha-BTX-A647 binding fluorescence, higher = more signal
# Sequence of Alpha-bungarotoxin (Bungarus multicinctus) (P60615 whole entry, looked up): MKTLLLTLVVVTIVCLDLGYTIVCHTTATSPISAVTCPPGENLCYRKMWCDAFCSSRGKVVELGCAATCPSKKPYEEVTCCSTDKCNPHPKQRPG
# Sequence of Torsin-1A-interacting protein 1 (Homo sapiens) (Q5JTV8 whole entry, looked up): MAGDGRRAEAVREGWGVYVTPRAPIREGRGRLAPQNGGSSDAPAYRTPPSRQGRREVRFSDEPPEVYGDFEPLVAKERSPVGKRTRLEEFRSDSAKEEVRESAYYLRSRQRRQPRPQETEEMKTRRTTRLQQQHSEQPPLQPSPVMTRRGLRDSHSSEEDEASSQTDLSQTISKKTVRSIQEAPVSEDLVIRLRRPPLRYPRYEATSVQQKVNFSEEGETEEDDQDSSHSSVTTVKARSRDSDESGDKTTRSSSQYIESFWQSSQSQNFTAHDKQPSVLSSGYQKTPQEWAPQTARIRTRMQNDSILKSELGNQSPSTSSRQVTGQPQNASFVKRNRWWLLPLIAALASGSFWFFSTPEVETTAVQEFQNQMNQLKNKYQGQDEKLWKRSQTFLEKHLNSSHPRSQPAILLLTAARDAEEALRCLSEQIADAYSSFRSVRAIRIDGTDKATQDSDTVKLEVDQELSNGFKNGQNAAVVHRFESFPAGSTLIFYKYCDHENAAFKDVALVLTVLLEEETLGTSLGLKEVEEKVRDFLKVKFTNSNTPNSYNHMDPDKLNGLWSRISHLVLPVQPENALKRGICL
# Sequence of Follistatin-related protein 3 (Homo sapiens) (O95633 whole entry, looked up): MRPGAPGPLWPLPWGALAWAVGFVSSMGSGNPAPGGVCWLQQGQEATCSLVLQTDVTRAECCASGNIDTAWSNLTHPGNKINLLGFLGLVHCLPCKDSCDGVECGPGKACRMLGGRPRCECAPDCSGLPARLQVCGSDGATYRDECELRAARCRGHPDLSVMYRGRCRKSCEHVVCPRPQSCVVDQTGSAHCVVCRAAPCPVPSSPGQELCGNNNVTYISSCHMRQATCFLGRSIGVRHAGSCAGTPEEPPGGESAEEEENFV
# Sequence of Fibroblast growth factor 10 (Homo sapiens) (O15520 whole entry, looked up): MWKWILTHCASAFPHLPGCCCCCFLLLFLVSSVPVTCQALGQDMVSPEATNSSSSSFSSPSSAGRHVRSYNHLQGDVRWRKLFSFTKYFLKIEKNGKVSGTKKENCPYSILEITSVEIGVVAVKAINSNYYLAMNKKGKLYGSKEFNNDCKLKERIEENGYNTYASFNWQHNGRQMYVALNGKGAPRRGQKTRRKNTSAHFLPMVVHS
# Sequence of Left-right determination factor 2 (Homo sapiens) (O00292 whole entry, looked up): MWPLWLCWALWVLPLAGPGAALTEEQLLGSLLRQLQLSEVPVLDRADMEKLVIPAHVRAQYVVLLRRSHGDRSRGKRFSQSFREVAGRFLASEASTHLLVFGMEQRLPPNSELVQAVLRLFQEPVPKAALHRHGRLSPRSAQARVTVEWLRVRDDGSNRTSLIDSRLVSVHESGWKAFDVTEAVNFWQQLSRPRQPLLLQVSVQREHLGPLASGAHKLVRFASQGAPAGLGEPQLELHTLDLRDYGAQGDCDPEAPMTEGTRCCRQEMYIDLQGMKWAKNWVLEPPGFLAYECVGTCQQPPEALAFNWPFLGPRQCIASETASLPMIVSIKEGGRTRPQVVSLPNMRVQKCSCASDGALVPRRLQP
# Sequence of Epidermal growth factor receptor (Homo sapiens) (P00533 whole entry, looked up): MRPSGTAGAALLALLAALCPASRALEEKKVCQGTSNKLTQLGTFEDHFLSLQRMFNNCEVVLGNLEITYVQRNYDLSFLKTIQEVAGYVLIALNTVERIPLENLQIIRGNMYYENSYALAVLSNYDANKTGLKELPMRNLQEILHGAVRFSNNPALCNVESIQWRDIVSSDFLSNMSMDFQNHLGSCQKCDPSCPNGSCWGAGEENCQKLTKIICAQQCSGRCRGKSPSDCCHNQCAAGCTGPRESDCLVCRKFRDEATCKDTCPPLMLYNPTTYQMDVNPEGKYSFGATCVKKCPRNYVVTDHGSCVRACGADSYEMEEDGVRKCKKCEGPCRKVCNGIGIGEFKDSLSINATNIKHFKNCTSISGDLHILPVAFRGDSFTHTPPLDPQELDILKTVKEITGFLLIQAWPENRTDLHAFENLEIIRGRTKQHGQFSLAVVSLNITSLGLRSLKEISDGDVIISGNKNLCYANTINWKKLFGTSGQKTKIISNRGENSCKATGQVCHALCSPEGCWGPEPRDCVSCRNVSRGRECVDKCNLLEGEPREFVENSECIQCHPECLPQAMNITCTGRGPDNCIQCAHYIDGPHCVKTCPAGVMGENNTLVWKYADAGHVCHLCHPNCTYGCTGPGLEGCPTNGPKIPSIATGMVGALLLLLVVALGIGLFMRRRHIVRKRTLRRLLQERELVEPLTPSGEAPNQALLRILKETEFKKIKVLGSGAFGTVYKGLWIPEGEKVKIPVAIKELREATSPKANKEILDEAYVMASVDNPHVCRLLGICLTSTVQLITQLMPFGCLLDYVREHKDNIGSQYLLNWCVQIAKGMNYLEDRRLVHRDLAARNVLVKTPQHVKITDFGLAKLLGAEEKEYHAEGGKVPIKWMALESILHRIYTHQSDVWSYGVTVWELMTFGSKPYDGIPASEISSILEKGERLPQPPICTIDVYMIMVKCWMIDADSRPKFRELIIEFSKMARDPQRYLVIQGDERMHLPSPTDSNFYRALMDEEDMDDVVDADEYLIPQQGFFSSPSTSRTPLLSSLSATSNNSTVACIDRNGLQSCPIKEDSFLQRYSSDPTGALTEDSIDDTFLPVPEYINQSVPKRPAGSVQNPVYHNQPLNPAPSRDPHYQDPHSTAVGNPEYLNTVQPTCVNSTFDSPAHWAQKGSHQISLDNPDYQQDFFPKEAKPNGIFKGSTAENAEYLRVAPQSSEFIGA
# Sequence of Dickkopf-related protein 1 (Homo sapiens) (O94907 whole entry, looked up): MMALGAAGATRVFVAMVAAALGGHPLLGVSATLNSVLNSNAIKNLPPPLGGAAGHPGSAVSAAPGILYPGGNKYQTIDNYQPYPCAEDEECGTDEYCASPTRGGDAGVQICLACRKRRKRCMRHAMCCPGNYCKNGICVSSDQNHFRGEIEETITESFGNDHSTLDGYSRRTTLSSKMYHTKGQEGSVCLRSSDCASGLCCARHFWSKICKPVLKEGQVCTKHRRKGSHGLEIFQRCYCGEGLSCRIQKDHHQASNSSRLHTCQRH
SMILES,composite z-score [1],composite z-score [2],composite z-score [3],z-score [4],composite z-score [5],composite z-score [6],composite z-score [7],composite z-score [8],composite z-score [9],composite z-score [10],composite z-score [11],z-score [12],composite z-score [13],composite z-score [14],composite z-score [15],composite z-score [16],composite z-score [17],composite z-score [18],composite z-score [19],composite z-score [20]
Cc1ccc(C(C)CC(O)C2C=CC3C(=O)N(C)C(=O)C3N2Nc2ccccc2)o1 (stereo not given),0.84,0.169,0.778,1.27 (inactive),1.19,1.25,1,1.39,0.593,0.989,1.4,-0.955,0.79,0.0895,-0.0452,-0.0057,-0.0769,-0.213,0.163,0.6
COCCOC(=O)N1C(=O)[C@@]2(c3cc(C#CCNC(N)=O)ccc31)[C@H](C(=O)Nc1nc3ccccc3s1)[C@H]1C(=O)O[C@H](c3ccccc3)[C@H](c3ccccc3)N1[C@@H]2c1ccccc1OCCO,0.678,0.376,0.812,-0.549 (inactive),1.38,0.392,0.597,1.05,0.397,1.22,0.629,-1.22,0.685,0.567,0.132,-0.0405,0.142,0.355,1.05,0.771
COCC(=C=CC[C@H](O)c1ccccc1OCCO)C[C@H](O)COCc1ccccc1,1.54,0.132,-0.316,-0.111 (inactive),1.49,0.342,0.335,0.3,-0.06,0.627,1.2,-1.51,0.0832,0.324,-0.678,-0.0685,0.275,0.589,1.36,-0.346
O=C1C[C@@](C(=O)O)(c2ccc([N+](=O)[O-])cc2)[C@@H](c2ccc(CO)cc2)N1C1CCCCC1,0.869,0.366,0.495,0.185 (inactive),0.869,0.582,0.369,1.1,0.649,0.633,1.45,-1.67,0.245,1.2,0.161,0.0037,0.116,-0.485,0.493,1.07
COC(=O)[C@@]1(Cc2ccccc2)[C@H]2c3cc(C(=O)N(C)C)n(Cc4ccc(C(F)(F)F)nc4)c3C[C@H]2CN1C(=O)c1ccccc1,1.52,1.17,1.24,-1.16 (inactive),1.08,1.12,-0.405,0.885,-0.547,0.822,1.49,-1.3,-0.287,1.9,1.14,0.223,0.941,2.05,1.91,0.82
COC(=O)[C@]1(Cc2ccccc2)N=C(c2ccc(OCCCO)cc2)O[C@@H]1c1ccccc1CN=[N+]=[N-],0.965,0.266,0.98,1.76 (inactive),0.506,0.509,-0.296,0.175,-0.0456,0.702,1.37,-3.37,-0.383,0.63,-0.293,-0.0944,0.0796,0.537,1.11,1.01
O=C1O[C@H](c2ccccc2)[C@H](c2ccccc2)N2[C@H]1[C@@H](C(=O)N1CCN(c3ncccn3)CC1)[C@]1(C(=O)Nc3ccc(C#CCCO)cc31)[C@H]2c1ccc(O)cc1,0.772,-0.238,0.422,-0.057 (inactive),1.06,-0.906,0.397,0.0936,0.359,-0.0667,1.08,-1.38,-0.379,0.562,0.323,0.0215,0.0684,-0.0927,0.516,1.55
C=C(CCCC)/C(=C/C[C@H](OC(=O)c1ccncc1)c1cccc(OCCO)c1)c1cnc2ccccc2c1,1.15,-0.138,-0.303,0.223 (inactive),0.853,0.783,0.463,1.28,0.483,1.6,1.39,-2.46,0.354,0.0734,-0.731,-0.0459,-0.0035,-0.0496,-0.064,0.551
CC(C)(C)N1CC=CC23O[C@@H]4C=CCCOC(=O)C4[C@H]2C(=O)N(CCCCCCO)[C@@H]3C1=O (stereo not given in full),1.34,0.017,0.0876,0.416 (inactive),-0.0479,-0.404,-1.09,-0.63,-0.983,0.406,0.315,0.0358,-0.807,-0.338,0.195,-0.167,-0.352,-0.0207,0.348,1.07
CC1CC/C=C\[C@H]2OC34C=CCN(Cc5ccccc5)C(=O)[C@H]3N(CCCCCCO)C(=O)[C@@H]4C2C(=O)O1 (stereo not given in full),0.954,-0.0995,0.705,0.0368 (inactive),-0.965,-0.587,-1.28,-1.01,-1.49,0.0203,-0.504,-0.117,-1.26,0.284,0.636,-0.12,-0.0146,-0.0007,2.32,-1.2
O=C1C=C(c2ccccc2)C(=O)C2=C1CC([C@H]1Oc3ccccc3S(=O)(=O)N3CCC[C@@H]13)=CC2,-0.365,-0.191,-0.569,-2.32 (inactive),0.0925,-0.009,0.0548,-0.365,0.155,0.718,0.529,-3.98,0.0208,0.042,-0.207,-0.124,-0.304,-0.172,0.0279,0.0221
